# Tests used:
# [1] = biological target: T1, Inhibitor of nuclear factor kappa-B kinase subunit epsilon (Homo sapiens) (UniProt Q14164); details: at 1 µM;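 note: reported values are averaged percent inhibition figures against human IKKε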
# T1 sequence (whole entry): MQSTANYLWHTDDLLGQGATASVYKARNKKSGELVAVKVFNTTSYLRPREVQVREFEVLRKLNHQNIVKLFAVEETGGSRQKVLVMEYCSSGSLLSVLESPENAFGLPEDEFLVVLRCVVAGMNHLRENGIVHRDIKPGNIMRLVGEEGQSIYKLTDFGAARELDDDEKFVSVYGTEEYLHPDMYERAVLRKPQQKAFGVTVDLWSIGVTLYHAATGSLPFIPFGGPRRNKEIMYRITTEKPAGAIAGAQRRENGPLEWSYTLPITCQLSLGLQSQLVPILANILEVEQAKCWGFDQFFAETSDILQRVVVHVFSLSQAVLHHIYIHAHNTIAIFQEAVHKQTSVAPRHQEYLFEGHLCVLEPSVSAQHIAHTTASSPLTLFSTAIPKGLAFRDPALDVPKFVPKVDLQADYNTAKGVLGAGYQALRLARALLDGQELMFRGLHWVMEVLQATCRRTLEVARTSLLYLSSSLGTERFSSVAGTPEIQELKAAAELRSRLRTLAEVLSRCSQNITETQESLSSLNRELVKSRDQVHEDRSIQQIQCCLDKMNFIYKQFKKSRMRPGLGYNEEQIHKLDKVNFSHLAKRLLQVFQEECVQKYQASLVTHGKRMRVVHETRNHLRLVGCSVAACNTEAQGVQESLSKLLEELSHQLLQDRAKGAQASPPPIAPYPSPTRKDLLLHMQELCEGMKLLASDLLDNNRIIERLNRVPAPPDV
# [2] = biological target: T2, Serine/threonine-protein kinase Nek1 (Homo sapiens) (UniProt Q96PY6); details: at 0.1 µM
# T2 sequence (whole entry): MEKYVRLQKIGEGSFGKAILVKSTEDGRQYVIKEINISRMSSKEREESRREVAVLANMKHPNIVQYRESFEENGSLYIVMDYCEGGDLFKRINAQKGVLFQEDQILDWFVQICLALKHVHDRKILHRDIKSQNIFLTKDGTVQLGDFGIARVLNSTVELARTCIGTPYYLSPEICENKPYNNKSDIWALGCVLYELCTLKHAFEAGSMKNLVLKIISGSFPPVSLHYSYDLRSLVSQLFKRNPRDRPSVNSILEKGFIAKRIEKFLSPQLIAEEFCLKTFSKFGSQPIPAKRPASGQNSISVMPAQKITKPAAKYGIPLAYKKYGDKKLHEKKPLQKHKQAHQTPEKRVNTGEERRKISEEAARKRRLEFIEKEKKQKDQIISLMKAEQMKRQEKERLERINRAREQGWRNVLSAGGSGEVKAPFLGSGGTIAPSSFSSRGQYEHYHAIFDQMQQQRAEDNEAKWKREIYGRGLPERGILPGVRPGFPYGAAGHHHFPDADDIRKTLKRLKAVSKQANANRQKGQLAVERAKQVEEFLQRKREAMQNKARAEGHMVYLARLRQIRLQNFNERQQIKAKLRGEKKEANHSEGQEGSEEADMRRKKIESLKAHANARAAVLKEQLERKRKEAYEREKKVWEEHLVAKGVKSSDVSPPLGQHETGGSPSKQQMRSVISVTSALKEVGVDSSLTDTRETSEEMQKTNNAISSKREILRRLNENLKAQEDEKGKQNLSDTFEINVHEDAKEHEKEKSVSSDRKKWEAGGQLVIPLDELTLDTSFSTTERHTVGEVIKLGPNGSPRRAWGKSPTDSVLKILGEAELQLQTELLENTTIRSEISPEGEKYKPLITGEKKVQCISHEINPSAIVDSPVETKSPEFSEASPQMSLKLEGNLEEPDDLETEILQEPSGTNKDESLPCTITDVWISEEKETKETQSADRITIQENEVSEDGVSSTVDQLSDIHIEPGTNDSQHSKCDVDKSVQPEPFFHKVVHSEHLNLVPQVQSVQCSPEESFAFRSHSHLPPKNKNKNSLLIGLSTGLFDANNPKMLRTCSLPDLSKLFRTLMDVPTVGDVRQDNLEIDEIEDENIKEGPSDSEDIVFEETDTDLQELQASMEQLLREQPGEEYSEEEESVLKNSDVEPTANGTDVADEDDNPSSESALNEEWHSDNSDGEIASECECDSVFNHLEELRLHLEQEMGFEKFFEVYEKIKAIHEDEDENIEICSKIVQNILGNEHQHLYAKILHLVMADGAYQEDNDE
# [3] = biological target: T2, Serine/threonine-protein kinase Nek1 (Homo sapiens); details: at 1 µM
# [4] = biological target: T3, Serine/threonine-protein kinase Nek2 (Homo sapiens) (UniProt P51955); details: at 0.1 µM
# T3 sequence (whole entry): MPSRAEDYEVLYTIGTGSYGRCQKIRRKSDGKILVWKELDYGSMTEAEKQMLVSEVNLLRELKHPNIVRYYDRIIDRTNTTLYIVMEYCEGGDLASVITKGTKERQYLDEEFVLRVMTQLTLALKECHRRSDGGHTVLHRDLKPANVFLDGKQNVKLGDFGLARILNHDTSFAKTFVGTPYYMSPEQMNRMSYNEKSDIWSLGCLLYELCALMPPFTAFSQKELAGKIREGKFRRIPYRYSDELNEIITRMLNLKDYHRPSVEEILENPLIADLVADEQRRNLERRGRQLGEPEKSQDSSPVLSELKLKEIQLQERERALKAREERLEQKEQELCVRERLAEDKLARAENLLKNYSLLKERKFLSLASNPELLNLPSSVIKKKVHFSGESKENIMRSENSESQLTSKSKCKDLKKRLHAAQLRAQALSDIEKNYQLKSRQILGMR
# [5] = biological target: T3, Serine/threonine-protein kinase Nek2 (Homo sapiens); details: at 1 µM
# [6] = biological target: Serine/threonine-protein kinase Nek6 (Homo sapiens) (UniProt Q9HC98); details: at 0.1 µM
# Sequence of Serine/threonine-protein kinase Nek6 (Homo sapiens) (Q9HC98 whole entry): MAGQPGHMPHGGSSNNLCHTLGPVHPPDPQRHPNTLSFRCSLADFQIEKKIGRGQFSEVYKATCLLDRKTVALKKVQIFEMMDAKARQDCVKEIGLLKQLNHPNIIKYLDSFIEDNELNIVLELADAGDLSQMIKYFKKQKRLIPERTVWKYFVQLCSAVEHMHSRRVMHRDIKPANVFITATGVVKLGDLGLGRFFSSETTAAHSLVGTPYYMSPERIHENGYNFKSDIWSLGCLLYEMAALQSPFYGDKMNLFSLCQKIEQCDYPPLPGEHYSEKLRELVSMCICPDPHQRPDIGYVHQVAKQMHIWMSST
# [7] = biological target: Serine/threonine-protein kinase Nek6 (Homo sapiens) (UniProt Q9HC98); details: at 1 µM
# [8] = biological target: Serine/threonine-protein kinase Nek7 (Homo sapiens) (UniProt Q8TDX7); details: at 0.1 µM
# Sequence of Serine/threonine-protein kinase Nek7 (Homo sapiens) (Q8TDX7 whole entry, looked up): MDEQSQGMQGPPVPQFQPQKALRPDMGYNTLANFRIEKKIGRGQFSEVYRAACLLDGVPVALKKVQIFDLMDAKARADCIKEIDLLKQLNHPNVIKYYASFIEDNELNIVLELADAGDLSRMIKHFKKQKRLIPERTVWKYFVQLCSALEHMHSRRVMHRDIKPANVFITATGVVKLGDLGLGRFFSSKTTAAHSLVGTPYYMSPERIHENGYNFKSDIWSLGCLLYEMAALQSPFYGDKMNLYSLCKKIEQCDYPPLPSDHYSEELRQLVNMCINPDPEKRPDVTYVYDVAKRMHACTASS
# [9] = biological target: Serine/threonine-protein kinase Nek7 (Homo sapiens) (UniProt Q8TDX7); details: at 1 µM
# [10] = biological target: T4, Serine/threonine-protein kinase Nek9 (Homo sapiens) (UniProt Q8TD19); details: at 0.1 µM
# T4 sequence (whole entry): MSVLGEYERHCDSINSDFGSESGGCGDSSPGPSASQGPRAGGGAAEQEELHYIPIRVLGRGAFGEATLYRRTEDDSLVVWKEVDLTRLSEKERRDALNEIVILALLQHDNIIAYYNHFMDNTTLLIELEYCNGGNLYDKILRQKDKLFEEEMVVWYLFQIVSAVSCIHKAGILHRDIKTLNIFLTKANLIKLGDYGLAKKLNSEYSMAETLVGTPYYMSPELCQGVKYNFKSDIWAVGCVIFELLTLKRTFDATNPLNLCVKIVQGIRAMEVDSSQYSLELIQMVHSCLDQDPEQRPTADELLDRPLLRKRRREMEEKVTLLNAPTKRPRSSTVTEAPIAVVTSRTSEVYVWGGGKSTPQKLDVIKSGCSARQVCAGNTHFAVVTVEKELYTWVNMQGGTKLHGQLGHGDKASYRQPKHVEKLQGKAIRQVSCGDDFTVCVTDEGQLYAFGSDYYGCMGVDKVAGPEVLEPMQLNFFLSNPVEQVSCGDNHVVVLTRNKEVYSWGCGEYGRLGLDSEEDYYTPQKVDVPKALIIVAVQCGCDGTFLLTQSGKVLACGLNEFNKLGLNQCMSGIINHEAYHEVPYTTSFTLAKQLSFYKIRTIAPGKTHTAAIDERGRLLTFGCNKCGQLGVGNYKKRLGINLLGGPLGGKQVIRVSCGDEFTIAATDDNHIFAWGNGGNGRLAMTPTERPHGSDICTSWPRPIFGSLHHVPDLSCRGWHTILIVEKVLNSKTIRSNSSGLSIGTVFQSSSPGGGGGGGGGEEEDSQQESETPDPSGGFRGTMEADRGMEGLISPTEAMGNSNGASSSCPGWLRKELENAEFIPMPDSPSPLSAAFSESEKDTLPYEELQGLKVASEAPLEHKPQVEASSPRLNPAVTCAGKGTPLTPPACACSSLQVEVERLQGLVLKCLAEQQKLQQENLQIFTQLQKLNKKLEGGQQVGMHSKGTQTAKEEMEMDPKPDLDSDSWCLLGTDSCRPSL
# [11] = biological target: T4, Serine/threonine-protein kinase Nek9 (Homo sapiens); details: at 1 µM
# [12] = biological target: Serine/threonine-protein kinase PLK1 (Homo sapiens) (UniProt P53350); details: at 0.1 µM
# Sequence of Serine/threonine-protein kinase PLK1 (Homo sapiens) (P53350 whole entry): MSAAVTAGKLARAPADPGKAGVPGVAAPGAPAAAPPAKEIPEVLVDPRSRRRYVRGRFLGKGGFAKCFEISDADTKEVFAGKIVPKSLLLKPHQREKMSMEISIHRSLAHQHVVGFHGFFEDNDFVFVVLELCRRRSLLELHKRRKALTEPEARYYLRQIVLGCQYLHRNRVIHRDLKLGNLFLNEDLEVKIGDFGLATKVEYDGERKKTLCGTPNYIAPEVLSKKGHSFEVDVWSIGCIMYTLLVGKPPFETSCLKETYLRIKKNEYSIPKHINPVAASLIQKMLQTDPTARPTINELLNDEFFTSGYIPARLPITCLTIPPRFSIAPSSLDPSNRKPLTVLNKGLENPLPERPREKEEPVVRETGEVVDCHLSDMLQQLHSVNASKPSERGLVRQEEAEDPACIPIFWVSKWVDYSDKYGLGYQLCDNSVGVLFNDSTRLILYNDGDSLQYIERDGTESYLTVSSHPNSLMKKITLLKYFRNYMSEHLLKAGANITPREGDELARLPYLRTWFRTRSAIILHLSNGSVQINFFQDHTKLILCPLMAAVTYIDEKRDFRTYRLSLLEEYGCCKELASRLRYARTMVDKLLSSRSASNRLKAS
# [13] = biological target: Serine/threonine-protein kinase PLK1 (Homo sapiens) (UniProt P53350); details: at 1 µM
# [14] = biological target: T5, Dual specificity protein kinase TTK (Homo sapiens) (UniProt P33981); details: at 0.1 µM
# T5 sequence (whole entry): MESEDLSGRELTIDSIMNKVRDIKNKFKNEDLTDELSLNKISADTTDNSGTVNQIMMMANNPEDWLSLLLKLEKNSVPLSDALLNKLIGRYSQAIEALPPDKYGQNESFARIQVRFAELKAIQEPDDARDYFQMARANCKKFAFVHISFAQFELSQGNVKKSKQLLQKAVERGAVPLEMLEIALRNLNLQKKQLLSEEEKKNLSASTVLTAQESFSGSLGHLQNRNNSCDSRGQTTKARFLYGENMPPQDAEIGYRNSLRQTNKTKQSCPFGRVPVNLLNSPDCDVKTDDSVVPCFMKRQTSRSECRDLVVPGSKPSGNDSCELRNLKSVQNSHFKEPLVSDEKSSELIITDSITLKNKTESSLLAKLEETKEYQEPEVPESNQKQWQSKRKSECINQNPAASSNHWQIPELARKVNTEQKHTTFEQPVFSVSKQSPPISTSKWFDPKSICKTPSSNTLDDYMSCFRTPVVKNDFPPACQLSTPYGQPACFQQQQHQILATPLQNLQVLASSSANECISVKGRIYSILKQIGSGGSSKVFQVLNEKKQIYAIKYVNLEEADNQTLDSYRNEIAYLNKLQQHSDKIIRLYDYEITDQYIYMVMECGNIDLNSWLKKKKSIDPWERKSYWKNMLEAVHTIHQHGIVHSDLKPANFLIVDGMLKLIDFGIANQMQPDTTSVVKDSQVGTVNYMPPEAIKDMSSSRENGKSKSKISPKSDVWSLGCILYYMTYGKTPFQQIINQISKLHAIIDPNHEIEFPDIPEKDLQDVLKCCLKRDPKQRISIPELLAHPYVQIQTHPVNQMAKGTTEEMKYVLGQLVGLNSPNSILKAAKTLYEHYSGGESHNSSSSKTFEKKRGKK
# [15] = test system: T6, Receptor-type tyrosine-protein kinase FLT3 (Homo sapiens), P36888 [D835Y]; details: at 1 µM
# T6 sequence (whole entry): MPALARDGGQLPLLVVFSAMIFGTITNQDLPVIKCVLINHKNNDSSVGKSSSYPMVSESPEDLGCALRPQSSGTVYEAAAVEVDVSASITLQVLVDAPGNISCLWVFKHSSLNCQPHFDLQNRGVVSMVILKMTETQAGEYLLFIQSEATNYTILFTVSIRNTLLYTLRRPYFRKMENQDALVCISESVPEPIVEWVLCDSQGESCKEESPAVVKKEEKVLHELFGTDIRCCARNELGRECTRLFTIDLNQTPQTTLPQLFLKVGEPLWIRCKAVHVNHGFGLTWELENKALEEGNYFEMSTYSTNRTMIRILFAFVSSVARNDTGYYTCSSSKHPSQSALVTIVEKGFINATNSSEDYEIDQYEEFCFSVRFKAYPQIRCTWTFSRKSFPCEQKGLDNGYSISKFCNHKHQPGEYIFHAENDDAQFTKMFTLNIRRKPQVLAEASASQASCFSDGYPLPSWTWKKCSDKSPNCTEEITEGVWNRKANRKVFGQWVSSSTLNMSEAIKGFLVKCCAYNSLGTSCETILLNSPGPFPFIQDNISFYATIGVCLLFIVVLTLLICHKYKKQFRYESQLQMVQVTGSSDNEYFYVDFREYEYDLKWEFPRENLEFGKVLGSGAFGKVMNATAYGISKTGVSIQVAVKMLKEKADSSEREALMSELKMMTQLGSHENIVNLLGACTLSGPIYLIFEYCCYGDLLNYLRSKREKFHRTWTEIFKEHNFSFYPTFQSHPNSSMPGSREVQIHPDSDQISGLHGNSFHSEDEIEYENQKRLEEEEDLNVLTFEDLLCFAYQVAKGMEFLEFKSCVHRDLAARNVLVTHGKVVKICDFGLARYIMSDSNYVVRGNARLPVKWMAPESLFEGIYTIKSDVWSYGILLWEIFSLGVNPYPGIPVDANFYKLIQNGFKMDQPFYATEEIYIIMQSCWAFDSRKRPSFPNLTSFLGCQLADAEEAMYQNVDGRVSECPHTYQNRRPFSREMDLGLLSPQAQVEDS
# [16] = biological target: Vascular endothelial growth factor receptor 3 (Homo sapiens) (UniProt P35916); details: at 0.1 µM
# Sequence of Vascular endothelial growth factor receptor 3 (Homo sapiens) (P35916 whole entry): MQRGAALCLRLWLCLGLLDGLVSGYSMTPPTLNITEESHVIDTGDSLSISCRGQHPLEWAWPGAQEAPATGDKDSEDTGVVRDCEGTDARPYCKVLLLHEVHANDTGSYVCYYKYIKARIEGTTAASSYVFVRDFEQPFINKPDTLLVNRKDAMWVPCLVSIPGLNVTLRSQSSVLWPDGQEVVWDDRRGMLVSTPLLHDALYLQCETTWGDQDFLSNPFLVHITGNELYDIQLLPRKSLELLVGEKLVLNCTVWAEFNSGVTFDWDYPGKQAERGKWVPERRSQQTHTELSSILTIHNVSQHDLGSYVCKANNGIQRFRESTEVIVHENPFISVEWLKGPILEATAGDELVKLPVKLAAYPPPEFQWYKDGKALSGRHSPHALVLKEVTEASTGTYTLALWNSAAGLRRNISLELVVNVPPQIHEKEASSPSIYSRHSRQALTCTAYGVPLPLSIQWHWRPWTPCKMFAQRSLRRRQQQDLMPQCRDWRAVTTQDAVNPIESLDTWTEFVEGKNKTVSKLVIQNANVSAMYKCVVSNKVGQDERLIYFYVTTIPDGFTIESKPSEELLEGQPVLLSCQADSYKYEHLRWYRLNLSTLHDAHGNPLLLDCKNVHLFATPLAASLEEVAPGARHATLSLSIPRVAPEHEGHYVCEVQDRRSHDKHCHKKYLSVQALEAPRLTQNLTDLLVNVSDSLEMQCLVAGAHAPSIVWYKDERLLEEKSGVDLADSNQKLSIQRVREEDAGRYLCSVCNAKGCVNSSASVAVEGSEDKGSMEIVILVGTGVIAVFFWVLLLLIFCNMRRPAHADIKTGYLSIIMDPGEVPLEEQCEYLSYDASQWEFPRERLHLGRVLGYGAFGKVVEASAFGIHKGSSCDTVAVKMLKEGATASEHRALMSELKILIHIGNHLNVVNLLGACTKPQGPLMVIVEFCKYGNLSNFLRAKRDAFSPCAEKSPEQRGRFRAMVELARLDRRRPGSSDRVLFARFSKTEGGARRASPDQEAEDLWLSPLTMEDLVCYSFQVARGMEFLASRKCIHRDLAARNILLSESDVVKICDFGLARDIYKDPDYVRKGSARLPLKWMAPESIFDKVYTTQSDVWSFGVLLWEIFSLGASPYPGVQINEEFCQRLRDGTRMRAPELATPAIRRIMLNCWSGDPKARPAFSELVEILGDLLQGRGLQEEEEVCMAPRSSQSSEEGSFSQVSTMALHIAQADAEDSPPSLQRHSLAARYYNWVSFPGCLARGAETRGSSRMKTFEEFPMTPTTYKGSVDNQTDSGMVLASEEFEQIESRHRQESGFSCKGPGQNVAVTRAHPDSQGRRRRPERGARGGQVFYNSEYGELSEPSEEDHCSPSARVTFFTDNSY
# [17] = biological target: Vascular endothelial growth factor receptor 3 (Homo sapiens) (UniProt P35916); details: at 1 µM
# [18] = biological target: Macrophage colony-stimulating factor 1 receptor (Homo sapiens) (UniProt P07333); details: at 0.1 µM
# Sequence of Macrophage colony-stimulating factor 1 receptor (Homo sapiens) (P07333 whole entry): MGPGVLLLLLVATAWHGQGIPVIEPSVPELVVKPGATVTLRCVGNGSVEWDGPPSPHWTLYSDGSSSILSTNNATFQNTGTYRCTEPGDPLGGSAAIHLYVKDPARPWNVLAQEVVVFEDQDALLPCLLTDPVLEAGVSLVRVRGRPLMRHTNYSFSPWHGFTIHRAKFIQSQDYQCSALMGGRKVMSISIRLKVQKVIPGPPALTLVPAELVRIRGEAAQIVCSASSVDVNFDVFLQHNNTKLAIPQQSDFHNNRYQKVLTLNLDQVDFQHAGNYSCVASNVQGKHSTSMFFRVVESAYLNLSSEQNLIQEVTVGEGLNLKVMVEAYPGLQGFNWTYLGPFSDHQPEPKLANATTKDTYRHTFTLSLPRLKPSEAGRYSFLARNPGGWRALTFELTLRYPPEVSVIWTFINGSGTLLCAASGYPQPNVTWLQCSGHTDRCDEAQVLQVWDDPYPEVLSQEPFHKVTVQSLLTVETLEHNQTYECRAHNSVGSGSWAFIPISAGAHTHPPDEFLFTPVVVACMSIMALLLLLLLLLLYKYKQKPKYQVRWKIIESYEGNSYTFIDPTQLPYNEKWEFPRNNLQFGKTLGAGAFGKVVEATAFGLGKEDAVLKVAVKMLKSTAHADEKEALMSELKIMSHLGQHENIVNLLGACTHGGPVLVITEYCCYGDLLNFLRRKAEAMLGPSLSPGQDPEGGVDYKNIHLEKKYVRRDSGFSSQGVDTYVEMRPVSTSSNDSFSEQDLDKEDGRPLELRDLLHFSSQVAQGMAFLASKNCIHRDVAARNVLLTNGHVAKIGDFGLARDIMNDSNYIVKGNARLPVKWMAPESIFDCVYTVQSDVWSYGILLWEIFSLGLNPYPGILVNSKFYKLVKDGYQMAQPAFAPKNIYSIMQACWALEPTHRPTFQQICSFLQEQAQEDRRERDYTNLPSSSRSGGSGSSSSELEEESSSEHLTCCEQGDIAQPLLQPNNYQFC
# [19] = biological target: Macrophage colony-stimulating factor 1 receptor (Homo sapiens) (UniProt P07333); details: at 1 µM
# [20] = biological target: Tyrosine-protein kinase Fyn (Homo sapiens) (UniProt P06241); details: at 0.1 µM
# Sequence of Tyrosine-protein kinase Fyn (Homo sapiens) (P06241 2-537 limits assumed): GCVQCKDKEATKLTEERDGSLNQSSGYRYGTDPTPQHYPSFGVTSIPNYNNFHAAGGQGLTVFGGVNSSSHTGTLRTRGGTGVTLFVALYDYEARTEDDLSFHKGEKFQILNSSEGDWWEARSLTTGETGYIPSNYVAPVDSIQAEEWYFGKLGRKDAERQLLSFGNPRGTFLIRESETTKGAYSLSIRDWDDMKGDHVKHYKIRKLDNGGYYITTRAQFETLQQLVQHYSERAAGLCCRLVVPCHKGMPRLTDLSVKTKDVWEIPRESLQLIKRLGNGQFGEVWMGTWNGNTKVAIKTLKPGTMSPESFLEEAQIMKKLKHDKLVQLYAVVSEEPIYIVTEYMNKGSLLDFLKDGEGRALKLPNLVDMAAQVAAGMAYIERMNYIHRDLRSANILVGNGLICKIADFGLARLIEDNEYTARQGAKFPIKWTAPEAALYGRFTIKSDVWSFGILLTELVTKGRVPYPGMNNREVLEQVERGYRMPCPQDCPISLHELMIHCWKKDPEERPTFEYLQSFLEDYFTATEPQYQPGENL
Compound,inhibition [1] [%],inhibition [2] [%],inhibition [3] [%],inhibition [4] [%],inhibition [5] [%],inhibition [6] [%],inhibition [7] [%],inhibition [8] [%],inhibition [9] [%],inhibition [10] [%],inhibition [11] [%],inhibition [12] [%],inhibition [13] [%],inhibition [14] [%],inhibition [15] [%],inhibition [16] [%],inhibition [17] [%],inhibition [18] [%],inhibition [19] [%],inhibition [20] [%]
Nc1nc(-c2ccc(F)cc2)c(-c2ccc3ncccc3n2)s1,7.4,2.04,36,4.57,6.71,2.87,5.03,3.03,3.14,11.5,11.1,3.57,6.9,9.86,6.56,4.58,11.6,3.44,7.59,2.8
COc1ccc2c(-c3ccnc(Nc4cccc(OC(F)(F)F)c4)n3)cnn2n1,26.7,3.61,6.35,5.13,4.77,3.21,4.5,3.37,4.57,5.79,10.2,3.05,3.9,5.81,15.6,4.15,5.87,7.22,33.3,2.72
c1cc(-c2cnn3nc(N4CCOCC4)ccc23)nc(NC2CC2)n1,5.49,3.14,6.78,4.47,4.05,0.95,0.56,3.89,4.77,-1.68,-2.57,2.55,2.08,18.4,37.5,5.93,29.9,6.94,33.7,0.47
CS(=O)(=O)CCNCc1coc(-c2ccc3ncnc(Nc4ccc(OCc5ccccc5)cc4)c3c2)c1,4.57,2.15,3.07,4.2,2.21,1.54,2.23,2.37,3.98,8.97,15.4,4.26,5.02,5.49,4.15,4.45,2.92,0.22,7.42,1.47

# From ChEMBL document CHEMBL1961873, “Compounds: GSK PKIS; Assays: Nanosyn kinase panel” (2012)
